Hit rate of the full screen: of about 5,500 compounds, about 2,000 (36%) were called active. Roughly 18% stayed inconclusive and do not appear here. Cut-off read from the data, not from the text of the source: active = normalized growth mostly below about 0.91 (no sharp cut-off); inconclusive = no clear call, values can overlap the other calls; inactive = mostly above about 0.92. This is one part of the list.
Test: chemical genetic growth profiling, strain panel (AID 1159580);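 note: tested at 20 µM; growth read once vehicle control cultures reached saturation at 30 °C; 1 = growth at the plate median or of vehicle wells; lower values mean less growth of the strain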
Details: S. cerevisiae deletion strains, growth OD

Measured: normalized growth

COc1ccc(C(=O)CSC2=NCCc3ccccc32)cc1
inactive: locus YAR019C, strain CDC15, stronger effect = lower value 0.975 | locus YBL105C, strain PKC1, stronger effect = lower value 0.982 | locus YBR135W, strain CKS1, stronger effect = lower value 0.959 | locus YBR136W, strain MEC1, stronger effect = lower value 0.978 | locus YBR160W, strain CDC28, stronger effect = lower value 0.974 | locus YDL017W, strain CDC7, stronger effect = lower value 0.98 | locus YDL028C, strain MPS1, stronger effect = lower value 0.97 | locus YDL101C, strain DUN1, stronger effect = lower value 0.976 | locus YDL108W, strain KIN28, stronger effect = lower value 0.968 | locus YDL132W, strain cdc53, stronger effect = lower value 0.974 | locus YDL214C, strain PRR2, stronger effect = lower value 0.999 | locus YDR052C, strain DBF4, stronger effect = lower value 0.983 | locus YDR054C, strain cdc34, stronger effect = lower value 0.978 | locus YDR226W, strain ADK1, stronger effect = lower value 0.971 | locus YDR477W, strain SNF1, stronger effect = lower value 1 | locus YER123W, strain YCK3, stronger effect = lower value 1.02 | locus YER133W, strain GLC7, stronger effect = lower value 1.01 | locus YFL009W, strain cdc4, stronger effect = lower value 0.968 | locus YFL029C, strain CAK1, stronger effect = lower value 0.972 | locus YFR003C, strain YPI1, stronger effect = lower value 0.979 | locus YFR019W, strain FAB1, stronger effect = lower value 1.04 | locus YFR028C, strain CDC14, stronger effect = lower value 0.982 | locus YGR040W, strain KSS1, stronger effect = lower value 1 | locus YGR052W, strain FMP48, stronger effect = lower value 1.13 | locus YGR092W, strain DBF2, stronger effect = lower value 0.984 | locus YHR030C, strain SLT2, stronger effect = lower value 1.01 | locus YHR079C, strain IRE1, stronger effect = lower value 1 | locus YHR082C, strain KSP1, stronger effect = lower value 1.04 | locus YHR205W, strain SCH9, stronger effect = lower value 0.938 | locus YIL147C, strain SLN1, stronger effect = lower value 0.971 | locus YJL095W, strain BCK1, stronger effect = lower value 0.969 | locus YJL128C, strain PBS2, stronger effect = lower value 0.951 | locus YJL157C, strain FAR1, stronger effect = lower value 0.995 | locus YJR016C, strain ILV3, stronger effect = lower value 0.972 | locus YJR066W, strain TOR1 (second series), stronger effect = lower value 1 | locus YJR066W, strain TOR1, stronger effect = lower value 0.985 | locus YKL048C, strain ELM1, stronger effect = lower value 1.03 | locus YKL067W, strain YNK1, stronger effect = lower value 0.997 | locus YKL101W, strain HSL1, stronger effect = lower value 0.98 | locus YKL193C, strain SDS22, stronger effect = lower value 0.966 | locus YKL203C, strain TOR2, stronger effect = lower value 1.05 | locus YLR113W, strain HOG1, stronger effect = lower value 0.99 | locus YLR133W, strain CKI1, stronger effect = lower value 1.01 | locus YLR403W, strain SFP1, stronger effect = lower value 1.01 | locus YML070W, strain DAK1, stronger effect = lower value 1 | locus YMR001C, strain CDC5, stronger effect = lower value 0.962 | locus YMR205C, strain PFK2 (second series), stronger effect = lower value 0.998 | locus YMR277W, strain FCP1, stronger effect = lower value 0.968 | locus YNL006W, strain LST8, stronger effect = lower value 0.969 | locus YNL020C, strain ARK1, stronger effect = lower value 1.02 | locus YNL161W, strain CBK1, stronger effect = lower value 0.964 | locus YNL183C, strain NPR1, stronger effect = lower value 0.977 | locus YNL207W, strain RIO2, stronger effect = lower value 0.977 | locus YNL222W, strain SSU72, stronger effect = lower value 0.976 | locus YNL307C, strain MCK1 (second series), stronger effect = lower value 1.02 | locus YOL078W, strain AVO1, stronger effect = lower value 0.966 | locus YOL136C, strain PFK27, stronger effect = lower value 1.02 | locus YOR061W, strain CKA2, stronger effect = lower value 0.967 | locus YOR119C, strain RIO1, stronger effect = lower value 1.07 | locus YOR231W, strain MKK1, stronger effect = lower value 0.966 | locus YOR329C, strain SCD5, stronger effect = lower value 0.982 | locus YPL031C, strain PHO85, stronger effect = lower value 0.997 | locus YPL153C, strain RAD53, stronger effect = lower value 1 | locus YPL204W, strain HRR25, stronger effect = lower value 1.02 | locus YPL209C, strain IPL1, stronger effect = lower value 0.973 | locus YPL256C, strain CLN2, stronger effect = lower value 1.07 | locus YPR025C, strain CCL1, stronger effect = lower value 0.97 | locus YPR106W, strain ISR1, stronger effect = lower value 0.986 | locus YPR111W, strain DBF20, stronger effect = lower value 0.97 | strain NNK1, stronger effect = lower value 0.995 | strain TSCII, stronger effect = lower value 0.964
